Measurements from PubChem BioAssay AID1159580 (chemical genetic matrix, 2015).
Several values for one entry are separate records, joined by “and”; a condition that tells them apart may be missing. Identical values can stand only once. Among all 5,500 compounds or so, about 2,000 (36%) were called active. Another 18% or so got no clear call; they are omitted. Rule as the data show it: active = normalized growth mostly below about 0.91 (no sharp cut-off); inconclusive = no clear call, values can overlap the other calls; inactive = mostly above about 0.92. Some of the results follow.

Test: chemical genetic growth profiling, strain panel (AID 1159580);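 also: tested at 20 µM; growth read once vehicle control cultures reached saturation at 30 °C; 1 = growth at the plate median or of vehicle wells; lower values mean less growth of the strain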
Details: S. cerevisiae deletion strains, growth OD

Measured: normalized growth

O=c1c(O)c(-c2ccc(O)cc2O)oc2cc(O)cc(O)c12
inactive: locus YKL009W, strain mrt4, hits give low values 1.01 | locus YKL068W, hits give low values 1.01 | locus YKL085W, strain MDH1 (second series), hits give low values 0.999 | locus YKL085W, strain MDH1, hits give low values 0.999 | locus YKL160W, strain elf1, hits give low values 0.989 | locus YKL190W, strain CNB1, hits give low values 1 | locus YKR001C, strain vps1, hits give low values 1.01 | locus YKR026C, strain gcn3, hits give low values 0.975 | locus YKR091W, strain srl3, hits give low values 0.996 | locus YLL001W, strain dnm1, hits give low values 0.983 | locus YLL026W, hits give low values 1 | locus YLL041C, strain sdh2, hits give low values 0.999 | locus YLR027C, strain aat2, hits give low values 1.01 | locus YLR039C, strain RIC1, hits give low values 1.04 | locus YLR058C, strain SHM2, hits give low values 0.984 | locus YLR102C, strain apc9, hits give low values 1.01 | locus YLR113W, strain HOG1, hits give low values 1 | locus YLR221C, strain rsa3, hits give low values 0.963 | locus YLR258W, strain gsy2, hits give low values 0.985 | locus YLR262C, strain YPT6 (second series), hits give low values 0.966 | locus YLR262C, strain YPT6, hits give low values 1.06 | locus YLR268W, strain sec22, hits give low values 1.03 | locus YLR320W, strain mms22, hits give low values 0.959 | locus YLR330W, strain CHS5, hits give low values 1.01 | locus YLR342W, strain FKS1 (second series), hits give low values 0.965 | locus YLR342W, strain FKS1, hits give low values 0.974 | locus YLR357W, strain rsc2, hits give low values 0.924 | locus YLR370C, strain arc18, hits give low values 0.988 | locus YLR371W, strain rom2, hits give low values 0.995 | locus YLR384C, strain iki3, hits give low values 1 | locus YLR418C, strain cdc73, hits give low values 1.05 | locus YML016C, strain PPZ1, hits give low values 0.972 | locus YML032C, strain rad52, hits give low values 1 | locus YML120C, strain ndi1, hits give low values 0.994 | locus YML124C, strain tub3, hits give low values 1.02 | locus YMR058W, strain fet3, hits give low values 0.932 | locus YMR078C, strain ctf18, hits give low values 1.03 | locus YMR125W, strain sto1, hits give low values 1 | locus YMR129W, hits give low values 1.01 | locus YMR205C, strain PFK2, hits give low values 0.98 | locus YMR223W, strain ubp8, hits give low values 0.986 | locus YMR231W, strain pep5, hits give low values 0.991 | locus YMR263W, strain SAP30, hits give low values 0.996 and 1.01 | locus YMR307W, strain GAS1, hits give low values 0.942 | locus YNL067W, strain RPL9B, hits give low values 1 | locus YNL071W, strain lat1, hits give low values 1 | locus YNL128W, strain TEP1, hits give low values 1 | locus YNL175C, strain NOP13, hits give low values 1.01 | locus YNL183C, strain NPR1, hits give low values 0.961 | locus YNL197C, strain WHI3, hits give low values 1.01 | locus YNL209W, strain ssb2, hits give low values 0.991 | locus YNL224C, strain SQS1, hits give low values 1.03 | locus YNL233W, strain BNI4, hits give low values 0.988 | locus YNL248C, strain rpa49, hits give low values 0.976 | locus YNL250W, strain rad50, hits give low values 1.01 | locus YNL271C, strain bni1, hits give low values 0.993 | locus YNL298W, strain CLA4, hits give low values 1 | locus YNL307C, strain MCK1, hits give low values 1.02 | locus YNL322C, strain KRE1 (second series), hits give low values 0.987 | locus YNL322C, strain KRE1, hits give low values 1 | locus YNR049C, strain mso1, hits give low values 1 | locus YNR052C, strain pop2, hits give low values 0.992 | locus YOL006C, strain TOP1, hits give low values 1.01 | locus YOL012C, strain htz1 0.825 | locus YOL147C, strain pex11, hits give low values 1.02 | locus YOR001W, strain rrp6, hits give low values 0.996 | locus YOR061W, strain CKA2, hits give low values 0.97 | locus YOR069W, strain VPS5, hits give low values 0.992 | locus YOR070C, strain gyp1, hits give low values 0.989 | locus YOR080W, strain dia2, hits give low values 0.994 | locus YOR083W, strain WHI5 (second series), hits give low values 1.01 | locus YOR083W, strain WHI5, hits give low values 0.974 | locus YOR106W, strain vam3, hits give low values 0.931 | locus YOR136W, strain idh2, hits give low values 1.02 | locus YOR144C, strain elg1, hits give low values 1.02 | locus YOR184W, strain ser1, hits give low values 1.01 | locus YOR231W, strain MKK1, hits give low values 0.988 | locus YOR265W, strain rbl2, hits give low values 0.991 | locus YOR270C, strain vph1, hits give low values 0.872 | locus YOR290C, strain snf2, hits give low values 0.976 | locus YOR316C, strain cot1, hits give low values 1.01 | locus YPL051W, strain arl3, hits give low values 0.952 | locus YPL055C, strain LGE1, hits give low values 1 | locus YPL078C, strain atp4, hits give low values 0.994 | locus YPL106C, strain sse1, hits give low values 0.916 | locus YPL240C, strain hsp82, hits give low values 0.997 | locus YPL241C, strain CIN2, hits give low values 1 | locus YPL256C, strain CLN2, hits give low values 0.974 | locus YPR119W, strain clb2, hits give low values 1.02 | locus YPR141C, strain kar3, hits give low values 1.01 | locus YPR163C, strain tif3, hits give low values 1.02 | locus YPR167C, strain met16, hits give low values 0.995 | strain wtn01, hits give low values 1.02
